# Laboratory results reported in ChEMBL document CHEMBL3988442, “University of Dundee, Small-Polar-MMV Screening Library” (2021).
# Hit rate of the full screen: of about 48,000 compounds, about 13,000 (27%) showed an effect of 50% or more. This is one part of the list.
# Tested on: Wolbachia pipientis
# Test: Anti-Wolbachia Cell-Based Screen
# Assay type: functional
# Set-up: scale not given: in the data most compounds retested in dose-response had high values
# Conditions: 5 µM
row,SMILES,Percent Effect
1,COc1ccccc1NC(=O)NCCCC(=O)Nc1cn[nH]c1,3.089%
2,CN(C)c1ncnc2c1CCN(C(=O)CN1CCCCC1)C2,-9.788%
3,COCc1nc2n(n1)CCCC2Nc1nc(C)ns1 (stereo unspecified),-20.01%
4,CCS(=O)(=O)c1ncc(CN(C)Cc2ccccc2Cl)n1CCOC,6.102%
5,CCOc1ccc(Cl)c(C(=O)N2CCN(c3cnccn3)CC2)n1,0.9998%
6,Cc1nc2cc(=O)[nH]n2c(C)c1CC(=O)Nc1cnn(C)c1,-2.134%
7,O=C(C[S+]([O-])Cc1ccc(F)cc1)N1CCc2sccc2C1 (stereo unspecified),1.066%
8,Cc1cc(CNC(=O)c2cc(NC(=O)C(C)C)ccc2Cl)no1,18.73%
9,Cn1cc(C(=O)N2CCC(c3ncc[nH]3)CC2)cn1,106%
10,CN(C)CCN1CCc2c(nnn2C)C1COCc1ccccc1.O=C(O)C(F)(F)F.O=C(O)C(F)(F)F (stereo unspecified),6.935%
11,Cc1cnn(CCNCc2cc(C)no2)c1,0.9077%
12,Cc1cnn(CC2CCCN2C(=O)c2csc(-c3nnc[nH]3)n2)c1 (stereo unspecified),136%
13,Cc1noc(CCNC(=O)c2ccc(Br)c(S(=O)(=O)N(C)C)c2)n1,13.21%
14,COc1cccc(OCc2cc(C(=O)NC[C@H]3CCCN3)n[nH]2)c1,-9.254%
15,O=C1NC(c2ccccc2)=N[C@@]12CC[C@@H]1CN(Cc3cccnc3)C[C@@H]12,0.6919%
16,CCOc1ccc(Cl)c(C(=O)N2CCCN(CC(N)=O)CC2)n1,93.33%
17,COCCN(Cc1ccccc1)Cc1csc(-c2ncccn2)n1,9.824%
18,Cl.c1cc(CNCc2ccnc(N3CCCC3)c2)c2c(c1)OCCO2,3.03%
19,COCC(=O)N1CCc2ccc(=O)n(Cc3csc(C)n3)c2CC1.O=C(O)C(F)(F)F,-6.118%
20,CCCn1cc(C(=O)n2nc(C)cc2C)c(S(=O)(=O)N2CCSCC2)n1,-15.72%
21,Cc1c(-c2c(-c3ccccc3)ncn2[C@H](CO)C(=O)O)cnn1C,-0.2965%
22,COCC1CC2(CCN(CC3CC3)CC2)CN1Cc1csc(C)n1.O=C(O)C(F)(F)F.O=C(O)C(F)(F)F (stereo unspecified),2.06%
23,CN(Cc1ccccc1)C1(C(=O)NCC(N)=O)Cc2ccccc2C1,-1.712%

row,SMILES,Percent Effect
1,CCC(=O)N1CCc2onc(CNS(C)(=O)=O)c2C1,86.89%
2,Cc1c(CNS(=O)(=O)c2cccc(COC(C)C)c2)cnn1C,-15.21%
3,CC1CN(C)CCN1C(=O)c1cnc2c(cnn2C2CCCC2)c1 (stereo unspecified),101.7%
4,CCN(CC)C(=O)c1ccn(COc2cc(C)cc(C)c2)n1,11.03%
5,CCOC(=O)N1[C@@H](c2ccco2)[C@@H](C(=O)O)C[C@]12CCCCNC2=O,122.2%
6,CN1CCN(CCC(F)(F)C(F)F)CC12CCNC(=O)CC2 (stereo unspecified),7.69%
7,COc1cccc(NC(=O)CC2Cn3ncnc3NC2=O)c1 (stereo unspecified),110.1%
8,Clc1cc(N2CCC(N3CCCC3)CC2)nc2[nH]ccc12,113%
9,CCC(O)CN1CCN(C(=O)c2ccnc(N(C)C)c2)CC1 (stereo unspecified),-16.43%
10,CC(C)(N)c1cn(C2CCN(C(=O)CCC3CCCCC3)CC2)nn1,-21.08%
11,Cn1cc(C(C)(O)CNC(=O)c2cc(Br)cn2C)cn1 (stereo unspecified),0.5421%
12,CC[C@H](C)[C@H](N)C(=O)N1CC(=O)c2sc(Nc3ccc(F)cc3)nc2C1,106.2%
13,CCOCc1nc(CSc2ccncc2)n(C)n1,-5.223%
14,Cc1ccsc1C(=O)N1CCC2(CC1)C(=O)N(C)CCN2CC1CC1.O=C(O)C(F)(F)F,98.73%
15,CCC(C)NC(=O)CN1CCOCC1 (stereo unspecified),4.194%
16,Cc1nc(C)c(C(=O)N2Cc3ccccc3OCC2Cn2ccnc2)o1 (stereo unspecified),-31.31%
17,Clc1ccccc1Cn1cc(CNC2CCc3ncnn3C2)cn1 (stereo unspecified),121.3%
18,O=C(O)C(F)(F)F.c1nc2c(c(NC3CCC3)n1)CCNCC2,-15.15%
19,Cc1noc(C)c1NC(=O)Cn1cc(Br)ccc1=O,-4.213%
20,CCOC(=O)c1sc(NC(=O)CN(C)S(C)(=O)=O)c(C#N)c1C,0.9217%
21,CN1CCCC[C@@H]2[C@H]1[C@@H](c1ccccc1)CCN2C(=O)c1cccnc1,94.07%
22,CCn1cc(S(=O)(=O)NC(CO)Cc2ccccc2)cn1 (stereo unspecified),-18.17%
23,CN(C)c1ccc(CNC(=O)NCCc2cn3ccccc3n2)cn1,118.9%

row,SMILES,Percent Effect
1,COc1cccc(CNc2cnn(CC(F)F)c2)c1,110.9%
2,Cc1nnc2n1CCN(C(=O)c1cnc(C3CC3)s1)C2,2.098%
3,Cn1c(-c2ccccc2Cl)nc2cc(C(=O)NC(CO)CO)cnc21,-7.352%
4,NC(=O)COc1ccc(CNC(=O)CN2CCc3ccccc32)cc1,-10.38%
5,COc1ncccc1C(=O)N1CCC(c2nnc(C3CC3)o2)CC1,16.61%
6,CC(C)c1nc(C2CCCN2C(=O)c2ccc3nncn3c2)no1 (stereo unspecified),-6.434%
7,Cc1csc([C@@H]2C[C@@H]3CCN(C(=O)c4cnccn4)C[C@H]3O2)n1,-0.1445%
8,Cc1nc(CN(C)C(=O)CNC(=O)c2ccc(C#N)cc2)cs1,6.778%
9,O=C(C1CC=CC1)N1CCc2ncnc(-c3ccncc3)c2CC1,8.097%
10,COCCC(=O)N1CCN(CCN(C)C)c2ncccc2C1,4.239%
11,Cc1nc(CN2CC3(CCN(c4ncc(F)cn4)C3)CC2=O)cs1.O=C(O)C(F)(F)F (stereo unspecified),22.92%
12,Cc1nc(CN2C[C@@H]3CCCO[C@@H]3[C@H](N(C)C(C)C)C2)cs1.O=C(O)C(F)(F)F.O=C(O)C(F)(F)F,-4.847%
13,Cc1nc(CN2CCCC(NCc3cnn(C)c3)C2)no1 (stereo unspecified),104.5%
14,COc1ccc([C@@H]2CN(C(=O)CCc3cc(Cl)no3)C[C@H]2N(C)C)cc1,-5.122%
15,COc1cc(NCC(c2ccccn2)N2CCOCC2)ncn1 (stereo unspecified),-14.18%
16,CCNC(=O)NCc1ccc(CN2CCCC(C)C2)cc1 (stereo unspecified),-3.525%
17,Cc1ccoc1C(=O)N1CC[C@@H]2O[C@@H](C)C[C@H]2C1,0.7135%
18,CCOc1cc(CNCc2cnc(C)cn2)c(Cl)cc1OC(C)C,-9.744%
19,O=C(NCCOc1ccc(F)cc1)C1CCCN(C(=O)C2CC2)C1 (stereo unspecified),-0.9975%
20,Cc1cc(S(=O)(=O)NCc2cccc(C(=O)N3CCCC3)c2)c(C)s1,10.27%
21,CC1CCN(C(=O)c2cc(NC(=O)c3ccccc3)n(C)n2)CC1,70.66%
22,O=C(O)C(F)(F)F.O=C(c1ccncc1)N1CCOC2(CCCN(c3nncs3)C2)C1 (stereo unspecified),123%
23,COc1cccc(CNC(=O)Nc2ccc3[nH]nnc3c2)c1OC,-10.07%

row,SMILES,Percent Effect
1,CCc1cccc(NC(=O)CCC(=O)N(C)Cc2nc(C)c[nH]2)c1,-13.69%
2,CC(NC(=O)CCCOc1ccccc1)c1nnc2n1CCCCC2 (stereo unspecified),-1.101%
3,CCOC(C)c1nc(Cn2cc(-n3cccc3)cn2)cs1 (stereo unspecified),-7.68%
4,CSc1ccc(-c2nc(CN3CCCC(CNC(C)=O)C3)c(C)o2)cc1 (stereo unspecified),24.94%
5,CC(NC1(CNC(=O)CC(C)(C)C)CCOCC1)c1ccccc1 (stereo unspecified),7.994%
6,Cc1nccn1CCC1CCCCN1Cc1ccc(O)cc1Cl (stereo unspecified),-13.87%
7,Cc1noc(C2CCCN(C(=O)c3scnc3Cl)C2)n1 (stereo unspecified),3.125%
8,O=C(CSCCN1CCOCC1)N1CCc2ccccc2C1,125%
9,CC(=O)N1CC2(CCN(C(=O)C3CC3)CC2)c2cc(C)ccc21,-2.981%
10,CN(C)C1CCN(C(=O)C2SCCc3ccccc32)CC1 (stereo unspecified),-22.58%
11,O=C([C@@H]1CCCN1c1nccc(Nc2ccccc2)n1)N1CCCCC1,107.6%
12,CC(C)Cc1noc(CN(C)C[C@]2(O)CCCN3CCCC[C@@H]32)n1,1.802%
13,Nc1nnc(CCNc2ncnc3c2CCN(C(=O)C2CC2)C3)s1,-2.758%
14,CNc1snc(C)c1C(=O)NC(C)CC(=O)c1cccs1 (stereo unspecified),87.28%
15,Cc1cc(=O)n(CC(=O)Nc2cccc(Cl)c2)nc1C,-4.372%
16,CC(C)N1CCCC(C(=O)N2CCN(c3cccc(C(=O)O)c3)CC2)C1 (stereo unspecified),107.1%
17,Cc1nc(NS(=O)(=O)c2cc(Br)ccc2C)no1,-15.2%
18,Cc1nnc(NC(=O)NCc2ccoc2)s1,74.81%
19,O=C(c1ccncc1)N1CCC2(CC1)CC(Oc1cccnc1)CO2 (stereo unspecified),-1.534%
20,CCS(=O)(=O)N1C[C@@H](O)[C@H](Oc2cccc(F)c2)C1,115.8%
21,COc1cccc(N2CCC(CNCc3cccc(C#N)c3)C2)c1 (stereo unspecified),82.37%
22,O=C(O)C1CCCCN1C(=O)c1cccc(C(F)(F)F)c1 (stereo unspecified),1.382%
23,Cc1nn2c(NCC(N)=O)cc(-c3ccccc3)nc2c1C,1.327%

row,SMILES,Percent Effect
1,CCOc1ccc(C(=O)Nc2c(C)nc3scc(C)n3c2=O)cc1,-3.66%
2,Cn1cc(CCCNS(=O)(=O)N2CCCC2c2ccco2)cn1 (stereo unspecified),-2.203%
3,N#Cc1cc2c(nc1SCc1cc(O)nc(O)n1)CCCCC2,128.9%
4,COc1ccc(NC(=O)NC(C)Cn2cccn2)cn1 (stereo unspecified),-4.158%
5,CCC(C)Oc1cc(C(=O)Nc2nc(C)ns2)ccn1 (stereo unspecified),-22%
6,Cn1cc(CN2CCC(F)(F)C3(CCN(c4cnccn4)C3)C2)cn1.O=C(O)C(F)(F)F.O=C(O)C(F)(F)F (stereo unspecified),-4.979%
7,CCC(N)C(=O)N1CCC(OCc2ccc(Cl)c(Cl)c2)CC1.Cl (stereo unspecified),104.6%
8,CCc1nnc(CSc2ccccn2)o1,-8.933%
9,N#CCCN(Cc1ccccn1)C(=O)Nc1cccnc1,-3.639%
10,COc1ccc2nnc(CCCC(=O)Nc3nc4c(s3)CCC4)n2n1,114%
11,Cc1ccc(CN2CCOCC2)cc1NCc1ccsc1,-9.351%
12,CCC(C)NC(=O)Cn1c(Nc2cc(C)cc(C)c2)nc(C)cc1=O (stereo unspecified),130.9%
13,COC(=O)CS(=O)(=O)CCC(=O)N1CCCC1c1ccsc1 (stereo unspecified),0.3686%
14,Cc1cccc(-c2noc(CN3CCCC(Cn4cncn4)C3)n2)c1 (stereo unspecified),6.393%
15,CN(C)C(=O)COC[C@]12COC[C@H]1CN(Cc1ccco1)C2.O=C(O)C(F)(F)F,94.75%
16,Cc1nc[nH]c1CN1CCC(C2CCN(CCc3ccccc3)C2)CC1 (stereo unspecified),-8.62%
17,COCCN1CCN(C(=O)c2ccncc2F)Cc2cccnc21,4.379%
18,CO[C@H]1CCN(Cc2cccc(C)n2)[C@@H]2CN(Cc3cccnc3)C[C@H]12.O=C(O)C(F)(F)F.O=C(O)C(F)(F)F.O=C(O)C(F)(F)F.O=C(O)C(F)(F)F,-9.589%
19,CC(C(=O)Nc1cccc(F)c1)N(C)CCN1CCOCC1 (stereo unspecified),11.62%
